Screens deposited in PubChem by several laboratories.
CSC inhib – cancer stem cell inhibition; 300,000 compounds, 1.1% hits; inhibition, % at 7.5 µM; AID 2717; cancer stem cell-like cells viability, luminescence; in the data active means inhibition above about 75%; tested in HMLE shEcad cells
aSyn UTR inh – 5' untranslated region of α-synuclein, MLPCN primary screen; alpha-synuclein 5'UTR reporter, inhibitor activity; inhibition, % (tested at 7.5 µM); 300,000 compounds, 0.82% hits; AID 1813; in the data active means inhibition above about 60%;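 further: H4 neuroglioblastoma cells stably carrying SNCA 5'UTR luciferase fusion; 0% = DMSO wells and 100% = positive control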
Mdm2-MdmX inh – inhibitors of human Mdm2/MdmX interaction | inhibition, % at 8 µM | O15151+Q00987 | SaOS-2 split-luciferase Mdm2/MdmX complementation, luminescence | 330,000 compounds, 3% hits | AID 485346;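 active means inhibition of at least 50% at 8 µM in the primary screen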
Target sequence (O15151 whole entry, looked up): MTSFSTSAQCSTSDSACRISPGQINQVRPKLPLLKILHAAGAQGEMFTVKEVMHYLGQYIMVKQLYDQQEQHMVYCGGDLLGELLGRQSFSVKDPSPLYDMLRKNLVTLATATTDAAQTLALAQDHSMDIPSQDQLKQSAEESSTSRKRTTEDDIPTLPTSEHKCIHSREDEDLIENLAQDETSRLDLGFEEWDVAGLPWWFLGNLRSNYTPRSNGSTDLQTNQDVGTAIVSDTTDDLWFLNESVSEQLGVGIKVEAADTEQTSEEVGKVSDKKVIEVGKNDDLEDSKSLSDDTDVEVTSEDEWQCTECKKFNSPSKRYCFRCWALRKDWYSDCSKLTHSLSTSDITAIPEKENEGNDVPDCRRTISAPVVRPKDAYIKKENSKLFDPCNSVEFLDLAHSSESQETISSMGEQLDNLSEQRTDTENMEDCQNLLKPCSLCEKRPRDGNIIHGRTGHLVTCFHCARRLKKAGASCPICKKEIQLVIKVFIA
Target sequence (Q00987 whole entry, looked up): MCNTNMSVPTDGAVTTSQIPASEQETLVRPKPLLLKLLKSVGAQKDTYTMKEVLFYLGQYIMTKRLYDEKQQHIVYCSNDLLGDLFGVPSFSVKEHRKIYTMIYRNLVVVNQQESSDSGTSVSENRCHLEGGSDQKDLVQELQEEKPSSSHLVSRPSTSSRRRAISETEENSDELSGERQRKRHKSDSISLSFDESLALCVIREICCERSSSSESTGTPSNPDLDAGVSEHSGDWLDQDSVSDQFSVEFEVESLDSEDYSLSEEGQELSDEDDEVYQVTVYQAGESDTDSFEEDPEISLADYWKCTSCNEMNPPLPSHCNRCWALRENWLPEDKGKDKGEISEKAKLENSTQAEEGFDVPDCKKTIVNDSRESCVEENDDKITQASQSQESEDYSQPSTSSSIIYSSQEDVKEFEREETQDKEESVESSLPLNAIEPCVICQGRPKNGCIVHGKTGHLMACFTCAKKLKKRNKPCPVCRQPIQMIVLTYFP
Jurkat NFkB inh – lowers PMA/ionomycin-induced NF-kB signal in Jurkat cells; PMA/ionomycin-induced NF-kB luciferase reporter, luminescence; inhibition, % at 4 µM; 330,000 compounds, 0.53% hits; AID 435003; in the data active means inhibition above about 50%
Gli-Sufu antag – antagonists of Gli-Sufu signaling; Sufu-KO-LIGHT fibroblasts, Gli luciferase reporter luminescence; inhibition, % at 5 µM; 340,000 compounds, 0.74% hits; AID 588413;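 active means inhibition above about 55%, limit read from the data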;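 further: 0% = DMSO-treated cells and 100% = wells with medium but no cells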
697 NFkB inh – lowers PMA/ionomycin-induced NF-kB signal in 697 B cells; 697 B-cell NF-kB luciferase reporter, 16 h; inhibition, % at 4 µM; 330,000 compounds, 0.33% hits; AID 435022; in the data active means inhibition above about 35%
Mdm2-MdmX conf – confirmation of human Mdm2/MdmX interaction inhibitors. Mdm2-MdmX binding, luminescent assay. shares compounds with Mdm2-MdmX inh. 10,000 compounds, 55% hits. inhibition, % at 8 µM. AID 489028; in the data active means inhibition above about 40%
Full FLuc ctr – inhibits full-length luciferase, flagging false Mdm2/MdmX hits; shares compounds with Mdm2-MdmX inh; SaOS-2 full-length luciferase counterscreen, luminescence; inhibition, % at 8 µM; 6,200 compounds, 77% hits; AID 504607;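 active means mean inhibition at 8 µM reaching about 37%, which flags the compound as non-specific, limit read from the data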;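 further: p53-null SaOS-2 cells with luciferase driven by a doxycycline-inducible promoter; compound on cells about two nights before reading with doxycycline added after day one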
Active calls of the source: *; u = inconclusive; x = not tested or not shown. Rows were chosen to be rich in hits. Some 4.5% of all compounds tested hit in one or more screens of this group.

SMILES	CSC inhib	aSyn UTR inh	Mdm2-MdmX inh	Jurkat NFkB inh	Gli-Sufu antag	697 NFkB inh	Mdm2-MdmX conf	Full FLuc ctr
O=C(NC1=C(NC2CCS(=O)(=O)C2)C(=O)c2ccccc2C1=O)c1ccccc1 (stereo not drawn)	45	26	90*	49	-4	5	60*	49*
COc1ccc(Nc2ncnc3sccc23)cc1OC	-4	6	21	-29	-7	-6	x	x
CCC(=NNC(=O)c1ccc2c(c1)nc(C)n2CC)c1cc(F)ccc1O	21	x	58*	10	28	15	22	x
CCCCc1ccc(NC(=O)CSC2=NN3CCCC(=O)N=C3S2)cc1	x	5	34	-6	3	-15	x	x
O=C1OC(Nc2ccc3c(c2)OCO3)c2ccccc21 (stereo not drawn)	9	-35	70*	19	-14	3	41*	55*
CCN1CCN(CCCNC(=O)c2ccc3c(c2)NC(=O)c2ccccc2S3)CC1	-3	4	-1	3	0	5	x	x
CC(C)(C)C(=O)O/N=C(\N)c1c(Cl)cccc1Cl	9	10	54*	-3	4	8	-6	x
CN(C)/C=C/C(=O)c1ccc(N2CCN(c3ncc(C(F)(F)F)cc3Cl)CC2)cc1	26	9	92*	23	38	-27	1	x
O=C(c1ccc2c3c(cccc13)CC2)C1CCCN(Cc2ccncc2)C1 (stereo not drawn)	36	-4	25	24	9	-6	x	x
O=C(Nc1cc(Sc2nc3ccccc3s2)cc([N+](=O)[O-])c1)c1cccc(F)c1F	48	24	27	8	15	-11	x	x
C=CCn1c(=O)c(CCC(=O)Nc2ccc(N3CCOCC3)cc2)nc2cc(C(F)(F)F)ccc21	-18	18	9	-29	-4	-50	x	x
CCC(=O)N1CCN(c2ccc(Cl)cc2NC(=O)c2cccc([N+](=O)[O-])c2)CC1	-3	-35	55*	-3	-11	-1	6	x
CCOc1ccc(NC(=O)CSc2nnc(C34CC5CC(CC(C5)C3)C4)n2C)cc1	x	0	-27	5	7	-2	x	x
CC(=O)c1c(N2CCN(C)CC2)[nH]c(-c2ccccc2)nc1=S	-18	4	8	-7	7	13	x	x
CCOC(=O)N1CCC(N(CCN(C)C)C(=S)Nc2cccc(Cl)c2)CC1	-11	16	12	2	8	15	x	x
C=CCN1C(=O)N(CC=C)c2cccc3cccc1c23	-17	4	6	9	7	-7	x	x
Cc1ccc(-c2csc(NC(=O)c3cccc(S(=O)(=O)N4CCN(C)CC4)c3)n2)cc1	20	-66	73*	2	0	-47	65*	39*
Cc1cc2cc(CN(Cc3ccc4c(c3)OCO4)C(=O)c3ccco3)c(=O)[nH]c2cc1C	-4	12	5	0	0	4	x	x
Nc1nc(-c2ccc(Cl)cc2)nc(-c2ccc(Cl)cc2)n1	25	-21	57*	5	2	18	40*	61*
Cc1ccc(S(=O)(=O)N2CCN(C(=O)COC(=O)c3ccc(Cl)nc3)CC2)c(C)c1	x	x	18	2	0	17	x	x
Cc1ccc(Nc2nc(N)nc(CCl)n2)cc1	-12	-53	83*	-22	-17	-2	79*	59*
Cc1ccc(-n2ncc(C(=O)Nc3ccc(Cl)cc3)c2C2CCNCC2)cc1C	5	20	61*	-2	44	-20	54*	77*
CCOC(=O)C(C(=O)OCC)C(C(=O)OCC)N1CCOCC1 (stereo not drawn)	35	5	100*	8	2	-6	-16	x
Cc1ccc(S(=O)(=O)N2c3cc(C)ccc3OCC2C(C)(C)C)cc1 (stereo not drawn)	53	6	63*	32	7	-6	72*	48*
Cc1cccc(/N=C/c2c(O)n(Cc3ccc4c(c3)OCO4)c(=O)c3ccccc23)n1	12	25	53*	-2	4	5	27	x
SMILES	CSC inhib	aSyn UTR inh	Mdm2-MdmX inh	Jurkat NFkB inh	Gli-Sufu antag	697 NFkB inh	Mdm2-MdmX conf	Full FLuc ctr
CCOC(=O)C1=C(C)Nc2sc(C(=O)c3ccc(C)cc3)c(N)c2C1c1ccc(C(=O)OC)cc1 (stereo not drawn)	17	35	39	-12	7	-35	x	x
Cn1c(C(=O)O)c(CC(=O)NCc2cccnc2)c2ccccc21	1	8	-32	6	1	21	x	x
O=C(COc1ccc2c3c(c(=O)oc2c1)CCCC3)NCc1ccccn1	-12	4	-5	17	-12	13	x	x
CCOC(=O)C(C)(C)N(Cc1ccc(C)cc1)S(=O)(=O)c1ccc(Cl)c([N+](=O)[O-])c1	-2	-16	96*	-5	-2	25	66*	71*
COc1ccc2[nH]c3c(c2c1)CCN1C(=O)C(CC(=O)NCCC2=CCCCC2)C[C@H](C(=O)N2CCCCC2)[C@@]31CCc1ccccc1 (stereo partly drawn)	x	x	88*	x	17	-2	-33	x
COc1cccc(-n2c(=O)c3cc(OC)c(OC)cc3n(CC(=O)Nc3cc(C)[nH]n3)c2=O)c1	-10	25	-23	-4	0	17	x	x
NS(=O)(=O)c1ccc(NC(=O)/C=C/c2cn(-c3ccccc3)nc2-c2cccc(Cl)c2)cc1	25	-31	50*	0	x	12	22	x
CC(C)Cc1nnc(NC(=O)CC(=O)Nc2ccccc2C(=O)O)s1	-5	32	46	8	-2	18	x	x
COc1ccccc1C(=O)Nc1cc2ccccc2oc1=O	-1	-172	-20	-116	-24	-114	x	x
O=C(c1cccc(Cl)c1)N1CCC(N2CCC(C(=O)N3CCOCC3)CC2)CC1	1	8	16	-4	-3	9	x	x
CCOC1=NN(c2ncc(C(F)(F)F)cc2Cl)C(=O)/C1=C/N(C)C	-5	-13	70*	-18	7	-43	-7	x
O=C(Nc1ccc2snnc2c1)Nc1cccc2ccccc12	29	-28	67*	-18	-3	18	20	x
CSc1ccc(CCNC(=O)c2cccc3c2C(=O)N(C2CCCCC2)C3)cc1	-9	-49	39	6	13	-10	x	x
Cc1c(NC(=O)c2ccc([N+](=O)[O-])o2)cccc1-c1nc2ncccc2o1	u	-228	29	1	-8	9	x	x
O=C(NCCCN1CCCC1)c1ccc2c(c1)N(Cc1cccc(Cl)c1)C(=O)c1ccccc1S2=O (stereo not drawn)	-7	-17	53*	-5	26	5	14	x
CC[C@@]12C(=O)N(c3ccc(OC)cc3)C(=O)N1[C@H](c1ccc(Cl)cc1)[C@@H]1C(=O)N(C3CCCCC3)C(=O)[C@@H]12	6	-4	50	-1	-1	6	48*	49*
